# According to PubChem BioAssay AID1779 (Sanford-Burnham Center for Chemical Genomics, 2009):
# The campaign covered roughly 290,000 compounds. About 160 (0.055%) were called active. The full list was thinned out, with actives kept by preference. A number with no mark means an inactive call. No stated cut-off is given here; in the data, active means inhibition above about 50%; inactive means the rest.
# Target: Tyrosine-protein phosphatase non-receptor type 22 (Homo sapiens) (UniProt Q9Y2R2)
# Test: inhibitors of LYP phosphatase, biochemical, fluorescence intensity, uHTS (AID 1779);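 further: plate controls were vehicle with enzyme for no effect and no enzyme for full effect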
# Conditions: recombinant LYP phosphatase, at 11.5 µM, hits give high values
# Tyrosine-protein phosphatase non-receptor type 22 (Homo sapiens), sequence (Q9Y2R2 whole entry, looked up): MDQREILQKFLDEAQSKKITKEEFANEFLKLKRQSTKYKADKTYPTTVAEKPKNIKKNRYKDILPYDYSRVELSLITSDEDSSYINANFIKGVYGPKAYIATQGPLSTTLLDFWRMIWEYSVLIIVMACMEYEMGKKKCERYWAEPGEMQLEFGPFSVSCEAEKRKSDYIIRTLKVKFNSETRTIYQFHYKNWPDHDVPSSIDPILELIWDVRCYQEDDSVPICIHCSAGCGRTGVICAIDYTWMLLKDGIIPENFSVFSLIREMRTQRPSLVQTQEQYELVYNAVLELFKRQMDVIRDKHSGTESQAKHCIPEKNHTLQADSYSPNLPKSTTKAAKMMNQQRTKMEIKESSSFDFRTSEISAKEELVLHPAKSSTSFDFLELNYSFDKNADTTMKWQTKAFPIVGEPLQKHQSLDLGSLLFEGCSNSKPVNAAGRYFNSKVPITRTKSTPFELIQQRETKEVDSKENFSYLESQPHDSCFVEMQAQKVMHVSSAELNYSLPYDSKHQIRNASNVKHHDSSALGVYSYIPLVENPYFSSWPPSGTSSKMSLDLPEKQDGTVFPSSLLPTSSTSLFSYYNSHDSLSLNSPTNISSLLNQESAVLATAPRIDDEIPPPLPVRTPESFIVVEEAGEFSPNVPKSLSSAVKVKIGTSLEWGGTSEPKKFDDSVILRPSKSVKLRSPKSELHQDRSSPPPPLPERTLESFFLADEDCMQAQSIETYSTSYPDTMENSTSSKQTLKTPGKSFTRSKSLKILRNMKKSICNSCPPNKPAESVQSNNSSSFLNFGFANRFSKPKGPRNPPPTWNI
row,SMILES,inhibition
1,CCn1cc(Br)c(C(=O)NC(=S)Nc2ccc(C(=O)OC)cc2)n1,65.2% (active)
2,CSCC[C@H](NC(=O)Nc1cccc(Br)c1)C(=O)O,-3.3%
3,COc1ccc(Cl)cc1NC(=S)N1CCCC1,-2%
4,Cc1cc(N2C(=O)C(O)=C(C(=O)c3cc4ccccc4o3)C2c2ccc(Br)cc2)no1 (stereo unspecified),2.4%
5,CC[C@H](C)[C@H](NC(N)=O)C(=O)OCC(=O)NCc1ccc(Cl)cc1,-4.9%
6,O=C(CS(=O)CC(=O)Nc1ccc(Cl)cc1)NCC1OCCc2ccccc21 (stereo unspecified),52.3% (active)
7,O=C(Nc1ccc(Cl)cc1)c1ccc(OC2CSC2)cc1,67.9% (active)
8,c1cc(-n2nnc3cnccc32)ccn1,-4.3%
9,Cc1ccc(NC(=O)c2cccc3ccccc23)cc1,-8.7%
10,O=C(O)C1CC=CCC1C(=O)Nc1ccc(F)c(F)c1 (stereo unspecified),6.1%
11,CCOC(=O)c1cc(-c2cc(OC)c(OC)c(OC)c2)nc2c1c(=O)[nH]c(=O)n2Cc1ccccc1,-8.7%
12,O=C1/C(=C2\C(=O)N(Cc3ccc(F)cc3)c3ccccc32)SC(=S)N1CCS(=O)(=O)O,-1.2%
13,COc1ccc(C2CC(c3ccc(Br)cc3)=NN2C(=O)CCC(=O)O)cc1OC (stereo unspecified),-7.6%
14,CCSc1nnc(NC(=O)C2CC=CCC2C(=O)O)s1 (stereo unspecified),0.6%
15,CC(=O)c1sc(NC(=O)C(C)Oc2ccc3c(C)cc(=O)oc3c2)nc1C (stereo unspecified),-5.1%
16,Cc1csc2ncc(C(=O)N3CCCc4ccccc43)c(=O)n12,-4%
17,Cc1ccc2sc(NNC(=O)c3cc(=O)c4ccccc4o3)nc2c1C,1.8%
18,O=C(NC1CCCCCC1)C(=O)NC1CCCC1,-2.9%
19,Cc1ccc([C@@H]2[C@@H]3C(=O)N(C)C(=O)[C@@H]3[C@]3(C)C(=O)N(CCO)CC(=O)N23)o1,-10.2%
20,Cc1nnc(SCC(=O)NC(=O)Nc2ccc3c(c2)OCCO3)n1N,-13%
21,O=c1c(Cc2ccc(F)cc2)c(O)ccn1C1CC1,-9%

row,SMILES,inhibition
1,O=C(O)CC/C(=N/NC(=O)c1cn(-c2ccccc2)nc1-c1ccccc1)C(=O)O,-3.5%
2,COc1ccc2c(OC)cc(=O)n(C)c2c1,59.6% (active)
3,CCN(CCCNC(=O)C1CCN(S(=O)(=O)c2cccc3nonc23)CC1)Cc1ccccc1,-4.7%
4,O=C(CN1C(=O)CSc2ccccc21)Nc1ccccc1C(=O)N1CCOCC1,-0.4%
5,CC(=O)Nc1ccc(S(=O)(=O)NNC(=O)COc2ccc(C(C)(C)C)cc2)cc1,-2.6%
6,O=C(O)C1CCCCC1C(=O)Nc1ccc(Cl)cc1 (stereo unspecified),-1.6%
7,O=C(COc1ccc(Cl)cc1Cl)Nc1ccc(Cl)cn1,-4.3%
8,c1ccc2c(c1)NC1(CCCC1)n1c-2nc2ccccc21,-16.8%
9,COCCn1c(=O)c2cc3c(=O)n(CCOC)c(=O)c3cc2c1=O,-8.5%
10,Cc1ccc2c(C)c(C(=O)NCC(C)(C)N3CCOCC3)oc2c1C,-8.2%
11,COc1ccc(-c2nc(SC)n(C(=O)c3ccco3)n2)cc1,-4.5%
12,CCN(CC)CCN(Cc1cc2cc3c(cc2[nH]c1=O)OCCO3)C(=S)NCCCOC,-16.1%
13,Cc1occc1C(=O)NNS(=O)(=O)c1ccc([N+](=O)[O-])cc1,-10.5%
14,C=C(C)Cn1c(SCC(=O)O)nc2c1c(=O)[nH]c(=O)n2C,-3.9%
15,O=C(CC1C(=O)N(Cc2ccccc2)C(=S)N1CCN1CCOCC1)Nc1ccc(F)cc1 (stereo unspecified),74.9% (active)
16,N#C/C(=C\c1ccccc1O)C(=O)Nc1cccnc1,-9%
17,CCOc1ccccc1/C=N/OCC(=O)NCc1ccc(F)cc1,-5.5%
18,Cc1c(C(=O)O)sc2nc(/C=C/c3cccc(F)c3)[nH]c(=O)c12,-4.3%
19,CCCNS(=O)(=O)c1ccc(NC(=O)c2cccnc2)cc1,-7.3%
20,COCCN(C(=O)COC(=O)c1cccc2ccccc12)c1c(N)n(Cc2ccccc2)c(=O)[nH]c1=O,-10.3%
21,Cc1ccccc1Cc1c(C)nc2ncnn2c1C,-9%

row,SMILES,inhibition
1,Cc1c(C(=O)O)sc2nc(/C=C/c3cccc(O)c3)[nH]c(=O)c12,-5.3%
2,CCC(C)(C(=O)NC1CCCC1)N(C(=O)c1cnccn1)c1c(C)n(C)n(-c2ccccc2)c1=O (stereo unspecified),1.7%
3,COc1cc(/C=C2\SC(=O)N(Cc3ccc(F)cc3)C2=O)cc([N+](=O)[O-])c1O,0.7%
4,Cc1ccc2[nH]c(=O)cc(C(=O)OCC(=O)c3ccc(F)cc3)c2c1,1.2%
5,CCCCOc1ccc(CN2CCSCC2)cc1,-4.9%
6,S=C(NCc1ccccc1Cl)NC1CCCC1,-7.7%
7,CCn1c(SCC(=O)N/N=C(/C)c2ccncc2)nc2ccccc21,-6.6%
8,COc1cc(/C=C2\SC(=O)N(c3ccccc3Cl)C2=O)cc([N+](=O)[O-])c1O,11.7%
9,C[C@]12C=CC(=O)C=C1CC[C@@H]1[C@@H]2C(=O)C[C@@]2(C)[C@H]1CC[C@]2(O)C(=O)CO,-5.9%
10,COc1cccc(-c2onc3ccc(C(=O)/C=C/N(C)C)cc23)c1,2.8%
11,COc1ccc(OC(C)C(=O)N2CC(C)OC(C)C2)cc1 (stereo unspecified),63.6% (active)
12,COc1cc(SC#N)ccc1N=Cc1c(C)[nH]n(-c2ccc(Cl)cc2)c1=O,80.6% (active)
13,CCOC(=O)CC1(NC(=O)c2cc(COc3cncc(Cl)c3)on2)CCCCC1,54.6% (active)
14,O=C1C=C(NCCNc2c(F)c(F)c(CO)c(F)c2F)CCC1,72.7% (active)
15,O=C(CCN1C(=O)C2CC=C(Cl)CC2C1=O)NCc1ccccc1 (stereo unspecified),-1.9%
16,O=C(Nc1nccs1)c1ccc(S(=O)(=O)c2ccccc2)cc1,-4.6%
17,CCn1c(N)nc2c1c(=O)n(C)c(=O)n2C,0.4%
18,Cc1nn(Cc2cccc(C(=O)NC34CC5CC(CC(C5)C3)C4)c2)c(C)c1Br,94.4% (active)
19,Cc1ccc(N2C(=O)c3ccc(C(=O)O)cc3C2=O)cc1C,-1.9%
